CASP6 VEID inh: inhibitors of human caspase-6. purified caspase-6, Z-VEID-R110 cleavage fluorescence. P55212. 0.53% of 350,000 active. inhibition, % at 12.5 µM;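 active = mean inhibition across replicates at least about 35%, with every replicate also reaching that limit, limit read from the data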
Target sequence (P55212 24-179 limits assumed): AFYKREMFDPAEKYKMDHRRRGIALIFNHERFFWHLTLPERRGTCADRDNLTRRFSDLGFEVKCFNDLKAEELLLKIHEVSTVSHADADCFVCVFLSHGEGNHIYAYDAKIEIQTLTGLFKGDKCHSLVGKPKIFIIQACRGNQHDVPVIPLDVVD
Target sequence (P55212 194-293 limits assumed): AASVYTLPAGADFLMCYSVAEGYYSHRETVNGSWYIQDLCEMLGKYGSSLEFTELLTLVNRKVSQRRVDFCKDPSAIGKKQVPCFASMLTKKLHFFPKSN
ERAP1 inh: blocks human ERAP1 aminopeptidase activity | inhibition, % at 10.7 µM | 0.15% of 340,000 active | Q9NZ08 | AID 652197 | recombinant ERAP1, Leu-AMC fluorescence, 60 min;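 active = mean replicate inhibition of at least 30%, or all replicates individually reaching that 30% level; inactive = mean below 30% and not every replicate reaching it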
FGF22 binding: FGF22 (human) thermal shift binding. Q9HCT0. recombinant FGF22 thermal shift, SYPRO orange fluorescence; percent of sucrose octasulfate shift, DMSO zero. activity (Tm shift, normalised), % at 9.99 µM. 1.5% of 340,000 active. AID 651658;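 active = mean Tm shift, scaled 0 neutral to 100 positive control, at about 1.3% or above, every replicate too, limit read from the data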
Target sequence (Q9HCT0 whole entry, looked up): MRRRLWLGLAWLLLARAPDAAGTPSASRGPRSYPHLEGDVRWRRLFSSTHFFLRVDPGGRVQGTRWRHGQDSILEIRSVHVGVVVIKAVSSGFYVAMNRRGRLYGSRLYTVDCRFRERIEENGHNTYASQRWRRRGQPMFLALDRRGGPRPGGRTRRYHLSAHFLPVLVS
SIRT5 block: sirtuin-5 (human) deacylase inhibition; AID 652115; inhibition, % at 15 µM; 1.1% of 330,000 active; Purified SirT5, succinyl-peptide AMC, trypsin-coupled fluorescence; in the data active = inhibition above about 15%
Numbers stand for hits; - = inactive; . = no result given; ! = not active in a repeat. Hits are enriched below; roughly 3.1% of the tested compounds scored in any of these assays.

SMILES	CASP6 VEID inh	ERAP1 inh	FGF22 binding	SIRT5 block
CCCSc1nnc(NC(=O)CSc2sc3c(O)cc(=O)[nH]c3c2C#N)s1	45	-	-	26
CN(c1ccc(O)cc1)c1nc(O)c(C2=c3ccccc3=NC2=O)s1	-	.	-	19.9
COc1cc(-c2nc3n(n2)C(c2ccncc2)C2=C(CCCC2=O)N3)cc(OC)c1OC (stereo not given)	-	-	44.0	-
Cc1ccccc1CN1[C@@H](C)[C@H](c2ccccc2)Oc2cccc(NCC(C)C)c2S1(=O)=O	63.0	-	-	-
C[C@@H]1CN([C@@H](C)CO)C(=O)c2cccc(NC(=O)c3nc4ccccc4s3)c2O[C@@H]1CN(C)Cc1ccc(C(=O)O)cc1	-	-	-	-
Nc1[nH]c(C(=O)c2ccccc2)c(-c2ccc(Cl)c(Cl)c2)c1C(=O)NCCc1c[nH]c2ccccc12	-	-	-	-
C[C@@H]1CN([C@H](C)CO)C(=O)Cc2cc(NC(=O)CCC(F)(F)F)ccc2O[C@H]1CN(C)C(=O)Nc1ccc2c(c1)OCO2	-	-	-	-
O=C(Nc1cccc(Cl)c1)Nc1cccc(C(=O)O)c1	-	.	.	22.9
C[C@@H]1CN([C@@H](C)CO)S(=O)(=O)c2ccc(/C=C/c3ccccc3)cc2O[C@@H]1CN(C)C(=O)NC1CCCCC1	-	-	-	27.8
CCOC(=O)c1cc(-c2ccc3c(c2)OCCO3)n[nH]1	-	-	-	-
O=C1NC(=S)S/C1=C/c1ccc(OC(=O)c2ccco2)cc1	-	-	-	81
NC(=O)NCC#Cc1ccc2c(c1)[C@]1(C(=O)N2)[C@H](C(=O)O)[C@H]2C(=O)O[C@H](c3ccccc3)[C@H](c3ccccc3)N2[C@@H]1c1ccc(OCCO)cc1	-	-	-	-
CCCNC(=O)N1C[C@H]2[C@@H](c3ccccc31)[C@@H](CO)N2C(=O)Cc1ccccn1	-	-	-	-
CC(C)CCCCCCCCc1cccc(O)c1C(=O)O	-	-	.	20
O=C(COc1ccc(Cl)cc1)NCc1nnc(SCC(=O)N2CCCC2)o1	-	-	43	-
CC(C)N1CCC(N2CCN(CCCc3ccccc3)CC2CCO)CC1 (stereo not given)	-	-	-	-
C[C@@H]1CCCCO[C@@H](CN(C)S(=O)(=O)c2ccc(F)cc2)[C@H](C)CN([C@H](C)CO)C(=O)c2cc(NS(=O)(=O)c3cn(C)cn3)ccc2O1	-	-	-	-
COCC(=O)N1C[C@@H]2[C@H](c3ccccc31)[C@H](CO)N2C(=O)C1CCCC1	-	-	-	-
Cc1ccc(CN2CCN(Cc3cnc(N4CCOCC4)s3)CC2CCO)o1 (stereo not given)	-	-	-	-
COc1ccc(CC(=O)NCc2nnc(SCc3ccc([N+](=O)[O-])cc3)n2C)cc1	-	-	-	-
C[C@@H]1CN([C@@H](C)CO)C(=O)c2cccc(NS(=O)(=O)c3ccccc3)c2O[C@@H]1CN(C)Cc1ccc(C(F)(F)F)cc1	-	-	-	-
CC(C)CC#Cc1ccc2c(c1)O[C@H](CN(C)Cc1cccc(F)c1)[C@@H](C)CN([C@@H](C)CO)S2(=O)=O	-	-	-	-
Cc1ccccc1-c1cnc2c(c1)C(=O)N([C@H](C)CO)C[C@@H](C)[C@@H](CN(C)C(=O)CN(C)C)O2	-	-	-	-
Cc1cc(C)c2nc(N3C(=O)C(O)=C(C(=O)c4ccco4)C3c3cccc(O)c3)sc2c1 (stereo not given)	-	-	.	16.6
C[C@H]1CN([C@@H](C)CO)S(=O)(=O)c2ccc(/C=C/c3ccccc3)cc2O[C@H]1CN(C)C(=O)NC1CCCC1	-	-	-	19.1
SMILES	CASP6 VEID inh	ERAP1 inh	FGF22 binding	SIRT5 block
C[C@H](CO)N1C[C@H](C)[C@H](CN(C)Cc2ccc(C(F)(F)F)cc2)Oc2c(NC(=O)c3nc4ccccc4s3)cccc2C1=O	-	-	-	28
S=C(Nc1ccc2nsnc2c1)N1CCCCCC1	56	-	-	-
Cc1ccc(C(=O)c2cc3ccccc3o2)cc1[N+](=O)[O-]	-	-	43	-
COc1ccc(CN(CCN2CCOCC2)C(=O)c2c(F)cccc2F)cc1OC	-	-	-	17
C[C@@H]1CN([C@H](C)CO)C(=O)c2cc(NC(=O)CCN3CCOCC3)ccc2O[C@@H]1CN(C)C(=O)Nc1ccc(F)cc1	-	-	-	-
COc1ccc(CNC(=O)c2ccc(S(=O)(=O)N3CCOCC3)cc2)cc1	-	-	77.8	-
N#CC(c1ccccn1)c1ncc(C(F)(F)F)cc1Cl (stereo not given)	-	-	43	-
C[C@@H]1CN([C@@H](C)CO)S(=O)(=O)c2ccc(C#CC(C)(C)O)cc2O[C@@H]1CN(C)C	-	-	-	-
C[C@@H]1CN([C@@H](C)CO)C(=O)c2cccc(NS(=O)(=O)c3ccccc3)c2O[C@H]1CN(C)Cc1ccc(C(F)(F)F)cc1	-	-	-	-
O=C(Nc1nc2ccsc2c(=O)s1)c1ccco1	36.5	.	-	-
O=C(N[C@H]1CC[C@@H](CC(=O)N2CCCCC2)O[C@H]1CO)c1cccc(F)c1	-	-	-	-
O=C(NCCCO)c1cc([N+](=O)[O-])cc2c1C=Cc1ccccc1O2	89.3	-	-	-
O=C(CN1CCOCC1)N1CCCCN2[C@H](C1)[C@H](c1ccc(-c3ccccc3)cc1)[C@@H]2CO	-	-	-	21
O=C(COC(=O)C1CCCN1C(=O)C12CC3CC(CC(C3)C1)C2)c1ccc(Br)cc1 (stereo not given)	-	-	44	-
CO[C@@H]1CN(C)C(=O)c2ccc(NC(=O)C3CCC3)cc2OC[C@H](C)N(C(=O)NC(C)C)C[C@@H]1C	-	-	-	-
Cc1ccc(-c2ccc([C@@H]3[C@H](CO)N4CCCCN(C(=O)Nc5cccc(F)c5)C[C@@H]34)cc2)cc1	-	-	-	-
COc1ccc(S(=O)(=O)Nc2ccc3c(c2)C(=O)N([C@@H](C)CO)C[C@H](C)[C@H](CN(C)S(=O)(=O)c2ccc(OC)cc2)OCCCC[C@@H](C)O3)cc1	.	.	-	.
C[C@@H]1CN([C@@H](C)CO)C(=O)c2cc(NS(=O)(=O)c3ccc(Cl)cc3)ccc2O[C@@H](C)CCCCO[C@H]1CN(C)CC1CCCCC1	.	.	-	.
CCOC(=O)c1ccc2nc(NC(C)=O)sc2c1	-	-	42.9	-
CO[C@@H]1CN(C)C(=O)c2ccc(NC(=O)C3CC3)cc2OC[C@H](C)N(C(=O)Cc2ccccn2)C[C@H]1C	-	-	-	-
C[C@@H]1CN([C@@H](C)CO)C(=O)c2cc(/C=C/c3ccccc3)cnc2O[C@@H]1CN(C)C(=O)Cc1cccnc1	-	-	-	-
CO[C@@H]1CC[C@@H]2CCN(C)C(=O)C[C@H](c3ccccc3)CN(C)C(=O)c3cccc(C#N)c3OC[C@@H]1O2	-	-	-	25
COc1ccc2c3c([nH]c2c1)[C@H](CO)N(C(=O)C1CC1)CC31CN(C(=O)NC(C)C)C1	-	-	-	-
CC=Cc1ccc2n(c1=O)C[C@H]1[C@H](CO)[C@@H](C(=O)NCC(F)(F)F)N(CC3CC3)[C@@H]21 (mixture of isomers)	-	-	-	-
COc1ccc(NC(=O)c2noc(C(C)C)c2[N+](=O)[O-])cc1	-	-	-	.
O=Cc1ccc(Oc2nc(Cl)ncc2F)cc1	42.0	-	-	-
COCC#Cc1cnc2c(c1)C(=O)N([C@H](C)CO)C[C@@H](C)[C@@H](CN(C)C(=O)c1ccc3c(c1)OCO3)O2	-	-	-	-
